Inhibition data for 38 compounds are collected here from PubChem BioAssay.

“And” between values parts separate entries of the source, which are not always exact repeats. Equal entries are not always repeated. Unmarked numbers belong to inactive results. The source made the active and inactive calls.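 The calls were made as follows: active = inhibition at or above 50% relative to wild type and mutant plate controls; inactive = inhibition below 50%.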

The nature of this assay: inhibitors of Chlamydomonas gravitaxis, primary screen, whole organism, Chlamydomonas reinhardtii, WT vs cilia-less mutant, absorbance, 96-well (AID 463189).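 Also: 0% = wild type cc124 cells in DMSO and 100% = ciliumless bld1 mutant cells.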 To be noted: OD600 absorbance, 2 days, at 10 µM, stronger effect = higher value.
`COc1ccc(CNC(=O)/C=C/c2ccc3[nH]cc(CCN(C)C)c3c2)cc1`: the inhibition (usually the relative decrease from the control value, in per cent) was -7.85%.

In the case of `NC1CCc2cc(O)c(O)cc2C1` (stereo not drawn), the inhibition is -5.92%.

Turning to `C=CCN1CCC2(C)c3cc(O)ccc3CC1[C@@H]2C` (stereo partly drawn), the inhibition was 4.21%.

Take `C[C@@H]1O[C@H](C[N+](C)(C)C)C[C@H]1O`: the inhibition was 3.38%.

For `CC(=O)OCC1=C(C(=O)[O-])N2C(=O)[C@@H](NC(=O)CCC[C@@H](N)C(=O)[O-])[C@H]2SC1.[Zn+2]`, the inhibition is 3.46%.

Regarding `NC(=O)CN1CC(O)CC1=O` (stereo not drawn), the inhibition is 9.01%.

Consider `NC(=O)CN1CCCC1=O`, for which the inhibition was -12.5%.

Turning to `CC12NC(Cc3ccccc31)c1ccccc12` (stereo not drawn), the inhibition was 2.33%.

As for `CC(C)NC(C)Cc1ccc(I)cc1` (stereo not drawn), the inhibition is 22.2%.

For `CCn1cc(C(=O)O)c(=O)c2ccc(C)nc21`, the inhibition was -5.13% and 33.3%.

For `Oc1ccc2c3c1O[C@H]1c4oc5ccccc5c4C[C@@]4(O)C(C2)N(CC2CC2)CCC314` (stereo partly drawn), the inhibition is 3.38%.

As for `C[C@]12N[C@H](Cc3ccccc31)c1ccccc12`, the inhibition is -0.308%.

Turning to `Oc1ccc2c3c1O[C@H]1[C@@H](O)CC[C@@]4(O)C(C2)N(CC2CCC2)CCC314` (stereo partly drawn), the inhibition was 3.28%.

In the case of `COc1ccc2c(c1OC)C(=O)O[C@H]2[C@@H]1c2cc3c(cc2CCN1C)OCO3`, the inhibition is -6.11%.

On to `Oc1ccc2c3c1O[C@H]1c4[nH]c5c(c4C[C@@]4(O)[C@@H](C2)N(CC2CC2)CC[C@]314)C[C@@]1(O)[C@H]2Cc3ccc(O)c4c3[C@@]1(CCN2CC1CC1)[C@H]5O4`, for which the inhibition was -0.992%.

In the case of `NCCc1c[nH]c2ccccc12`, the inhibition was 2.92%.

In the case of `C[C@H](Cc1ccc2c(c1)OC(C(=O)O)(C(=O)O)O2)NC[C@H](O)c1cccc(Cl)c1`, the inhibition is 1.22%.

On to `O=[N+]([O-])c1cc(O)c(O)c([N+](=O)[O-])c1`, for which the inhibition was -10.8%.

As for `O=c1[nH]oc2c1CCNC2`, the inhibition is 1.51%.

Consider `CCN(CC)c1ncnc2c1ncn2[C@@H]1O[C@H](COP(=O)(O)OP(=O)(O)C(Br)(Br)P(=O)(O)O)[C@@H](O)[C@H]1O`, for which the inhibition was -12.6%.

With `CNC(=O)OCC[N+](C)(C)C`, the inhibition was -0.129%.

For `C/C(O)=C(\C#N)C(=O)Nc1cc(Br)ccc1Br`, the inhibition is 2.1%.

As for `CN(N=O)c1cc(O)ccc1O`, the inhibition was 2.32%.

Take `CN1CCc2cc(O)cc3c2[C@H]1Cc1ccc(O)c(O)c1-3`: the inhibition was -0.305%.

`C[C@@H](N)Cc1cnc[nH]1`: the inhibition was -0.522%.

For the compound `CCN(CCCl)Cc1ccccc1Br`, the inhibition was 6.59%.

Turning to `C[N+](C)(C)CC#CCN1CCCC1=O`, the inhibition was -6.29%.

Turning to `CCCN(CCC)CCc1ccc(O)c(O)c1`, the inhibition was 0.931%.

Regarding `N#CC(=Cc1ccc(O)c(O)c1)C(N)=S`, the inhibition was 10.3%.

For `CC[C@@H](CO)NC(=O)[C@@H]1C=C2c3cccc4[nH]cc(c34)C[C@H]2N(C)C1`, the inhibition is -0.368%.

Regarding `COC(=O)C1=CCCN(C)C1`, the inhibition was -3.75%.

Regarding `O=C(O)c1nn(Cc2ccc(Cl)cc2Cl)c2ccccc12`, the inhibition is -0.768%.

`COc1ccc(-n2nc(C(F)(F)F)cc2-c2ccc(Cl)cc2)cc1`: the inhibition is -10.1%.

Regarding `O=C(OC1CCN(CCCl)CC1)C(c1ccccc1)c1ccccc1`, the inhibition is -11.2%.

For the compound `CC(=O)NCCc1c[nH]c2ccccc12`, the inhibition was 7.09%.

Turning to `N[C@@H](Cn1ccc(=O)[nH]c1=O)C(=O)O`, the inhibition was -4.9%.

`CC(C)Oc1cccnc1N(C)C1CCN(Cc2ccccc2)CC1`: the inhibition was 54.9% (active).

As for `CNc1ccc2oc(C[C@H]3O[C@@]4(CC[C@H]3C)O[C@H]([C@H](C)C(=O)c3ccc[nH]3)[C@H](C)C[C@H]4C)nc2c1C(=O)O`, the inhibition was 84.5% (active).
